# Experimental data: PubChem BioAssay (EPA / NIEHS)
# Several values for one entry are separate records, joined by “and”; a condition that tells them apart may be missing. Equal values may be shown once. Activity calls are given as the source filed them. The calls were made as follows: active = hit-call score of the fitted dose curve at least 0.9, where 1 is the maximum; inactive = score below 0.9.
# Experiment: CCTE_Shafer_MEA_dev_interburst_interval_mean: CCTE's Neural Network Formation Assay for Mean Interburst Interval, Shafer Lab (AID 2284046)
# Protocol: CCTE_Shafer_MEA_dev assay is conducted using Axion Biosystems 48 well microelectrode array (MEA) plates and Maestro recording system. Each well of the MEA plate contains a grid of 16 microelectrodes embedded in the culture surface. Electrically active cells, such as neurons, can be cultured over the electrodes, and electrical activity in these cells can be recorded extracellularly. The spontaneous firing of neurons is captured from each electrode on a microsecond timescale providing both temporally and spatially precise data. […] The CCTE_Shafer_MEA_dev assay uses primary cultures of rat cortical neurons. Recordings are made on days post-plating 5, 7, 9 and 12. As these cultures mature over time, neural networks develop functional activity and form cohesive networks in which electrical activity can be highly coordinated. CCTE_Shafer_MEA_dev_interburst_interval_mean is 1 of 19 assay components of the CCTE_Shafer_MEA_dev assay. It measures the average time interval between consecutive single-electrode bursts (temporally-clustered groups of action potential firing) during a recording in a microelectrode array (MEA) using Axion Biosystems Maestro 768 channel amplifier with the AxIS adaptive spike detector. The mean inter-burst interval is averaged across the actively bursting electrodes to report a well-mean value. To collapse across multiple recordings made on days post-plating 5, 7, 9 and 12, the trapezoidal area-under-the-curve of the component is calculated.Data from the assay component CCTE_Shafer_MEA_dev_interburst_interval_mean was analyzed into 1 assay endpoint. This assay endpoint, CCTE_Shafer_MEA_dev_interburst_interval_mean, was analyzed in the negative analysis fitting direction relative to DMSO as the negative control and baseline of activity. Using a type of functional reporter, gain or loss-of-signal activity can be used to understand electrical activity.
# On the day prior to culture, each well was coated thoroughly with 150 uL of 0.05% polyethyleneimine (PEI, Sigma Cat P3143) in 50 mM HEPES (Sigma Cat H7523) at a pH of 8. The plate was incubated at 37C for one hour. PEI was rinsed out with 500 uL of sterile water three times. Plates were stored at 4C until the day of culture. This culture was plated at a seeding density of 1.5 x 10^5 cells/well on a 48-well MEA plate, prepared as described above. Cells were administered via a 25 uL media/laminin ([…]; Sigma Cat L2020-1MG) drop directly onto the microelectrode array, as adding the cells with the laminin results in better attachment than pre-coating with laminin. After 2 hours, an additional 475 uL of cortical media was added and the cells returned to the incubator. Exposure starts at day 0 of plating and is continued over twelve days of network development until the experiment is terminated. Cells are fed with fresh medium on DIV 5 and 9, following the recordings on those days. The entire volume of media in the well is exchanged and any vehicle or compound treatment is renewed. Complete details are found in OP-NHEERL/ISTD/SBB/TJS/2015-03-r0 (available on request, email shafer.tim@epa.gov). Measurement of the electrical activity is non-invasive, and recordings can be made from the same plate over multiple different days of the culture. In cortical neurons, this allows for the measurement of extracellular action potentials over the period during which networks form in the MEA plate.
Structure (SMILES),outcome,AC50
S=C([S-])NCCNC(=S)[S-].[Mn+2],inactive,–
O=C(O)c1ccccc1,inactive,–
CC1(C)C(C=C(Cl)Cl)C1C(=O)OCc1cccc(Oc2ccccc2)c1 (stereo not given),–,25.4 µM (active) and 10.1 µM (active)
COCCO,inactive,–
CCCCC(CC)CN1C(=O)C2C3C=CC(C3)C2C1=O (stereo not given),inactive,–
CCCCOCCOCCOCc1cc2c(cc1CCC)OCO2,inactive,–
CCN(CC)C(=O)c1cccc(C)c1,inactive,–
Cc1nn(C)c(Oc2ccccc2)c1C=NOCc1ccc(C(=O)OC(C)(C)C)cc1,–,2.91 nM (active)
S=C(S)NCCNC(=S)S.[Mn+2].[S-]C([S-])=NCCN=C([S-])[S-].[Zn+2],inactive,–
Oc1ccc(C(c2ccc(O)cc2)C(Cl)(Cl)Cl)cc1,inactive,–
CC(C)(c1ccc(O)cc1)c1ccc(O)cc1,inactive,–
OB(O)O,inactive,–
CSC(=O)c1cccc2nnsc12,inactive,–
C#CCOC(=O)[C@@H](C)Oc1ccc(Oc2ncc(Cl)cc2F)cc1,inactive,–
CCCN(CCC)C(=O)SCC,inactive,–
